This is a sample that favours compounds with a hit; in the whole collection about 7.6% have one here.
Gal4-VP16 FLuc: inhibits Gal4-VP16 luciferase reporter, ROR gamma counter-screen; AID 2546; Drosophila S2 Gal4-VP16 UAS-luciferase, luminescence, 20 h; Potency, µM (top dose mostly 53.6 µM), inactives show at the top dose activity, negative = inhibition, usual class: inhibitors; 310,000 tested, 3.5% active;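 note: Gal4-VP16 expression switched on by copper sulfate through the metallothionein promoter; potency is the fitted concentration of half-maximal effect; % is set by controls: 0 for no effect and ±100 for the full control effect; nearly all actives have a fitted effect of over 50% in size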
BRCA1 expr act: BRCA1 expression activation | MCF7-BRCA1-FFLuc reporter, luminescence, 48 h; response scale: scaled: vehicle 0%, 10 µM genistein 100% | Potency, µM (top dose mostly 46.1 µM), without a hit: top-dose activation, actives largely listed as activators | 380,000 tested, 1.1% active; note: potency is the fitted concentration of half-maximal effect; nearly all actives have a fitted effect of over 80% in size
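Luminescence from a BRCA1-driven firefly luciferase in MCF7 cells was the read-out, taken 15 min after substrate addition following 48 h compound exposure at 37 °C. Data were normalized to a 10 microM genistein control and DMSO vehicle.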
p53 reactivator: mutant p53 re-activation in reporter cells | Potency, µM (series often up to 92.2 µM), inactives show at the highest dose activity change, positive = activation, actives largely listed as activators | 320,000 tested, 0.063% active | H1299 p53-A138V BP100-luciferase reporter, luminescence, 24 h; note: potency is the fitted concentration of half-maximal effect; % of control where 0% means no effect; nearly all actives have a fitted effect of over 45% in size
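p53-null H1299 cells stably carrying temperature-sensitive p53-A138V and a BP100-luciferase reporter were pinned with compounds (4-point, 1:5 series) and held 24 hrs at 37 deg C. Luminescence was read 10 min after detection reagent.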
RORgamma inh: blocks mouse ROR gamma transcriptional activity | Drosophila S2 Gal4-RORgamma UAS-luciferase reporter, 20 h | AID 2551 | 310,000 tested, 5.4% active | Potency, µM (titrated, usually from 53.6 µM), for the others: at the highest dose activity change, negative = inhibition, usual class: inhibitors; note: potency is the fitted concentration of half-maximal effect; % is set by controls: 0 for no effect and ±100 for the full control effect; nearly all actives have a fitted effect of over 60% in size
Target sequence (P51450 whole entry, looked up, the tested form may be a part): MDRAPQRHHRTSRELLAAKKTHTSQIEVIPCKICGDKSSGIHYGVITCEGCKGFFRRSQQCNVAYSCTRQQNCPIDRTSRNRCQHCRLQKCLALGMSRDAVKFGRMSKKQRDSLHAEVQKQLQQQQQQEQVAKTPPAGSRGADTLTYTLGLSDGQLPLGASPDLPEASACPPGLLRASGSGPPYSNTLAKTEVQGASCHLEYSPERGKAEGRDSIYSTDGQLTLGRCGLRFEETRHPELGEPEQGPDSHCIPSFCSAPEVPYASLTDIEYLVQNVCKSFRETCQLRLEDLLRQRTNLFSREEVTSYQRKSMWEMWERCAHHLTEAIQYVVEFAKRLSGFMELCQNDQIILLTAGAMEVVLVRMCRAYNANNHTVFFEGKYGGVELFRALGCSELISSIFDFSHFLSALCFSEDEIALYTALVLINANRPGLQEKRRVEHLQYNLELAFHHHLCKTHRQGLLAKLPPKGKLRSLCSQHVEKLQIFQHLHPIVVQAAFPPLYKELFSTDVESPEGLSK
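Schneider cells (Drosophila), stable Gal4 DBD–ROR gamma + UAS-luc; 1 hr cmpd preincubation; Cu2+ induction 700 uM final; 20 hr ambient; luminescence.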
Giardia killer: Giardia lamblia killing; Giardia lamblia trophozoite viability; activity change, % at 7.66 µM, hits read low; 340,000 tested, 0.15% active; AID 540267; in the data active = activity change below about -80%; inconclusive = between about -30% and that limit;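 note: parasites exposed to compound for two days anaerobically before the ATP read; % is set by controls: 0 for no effect and ±100 for the full control effect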
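Each well holds 100 Giardia trophozoites and compound. After two days (48 hrs) at 37 deg C in anaerobic conditions, ATP is quantified by luminescence.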
ELG1 DNA repair: inhibitors of ELG1-dependent DNA repair in HEK293T cells | HEK293T ELG1-luciferase reporter, luminescence, 16 h; DNA damage induced by 5-fluorouridine | 330,000 tested, 2.3% active | Potency, µM (highest dose often 46.1 µM), for inactives: at the highest dose activity change, negative = inhibition, hits mostly inhibitors; note: potency is the fitted concentration of half-maximal effect; % is set by controls: 0 for no effect and ±100 for the full control effect; nearly all actives have a fitted effect of over 55% in size
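Reporter activity after DNA damage by 5-fluorouridine is monitored. Compound-treated cells incubate 16 hr at 37 °C, then ONE-Glo is added for 30 min before luminescence reading.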
Numbers without * were called inactive; ? = inconclusive; · = no result given; [ ] = remark or other dose. Unless noted, calls come from the whole dose curve; as a rule, active = well fitted curve in the direction sought with a large enough effect; inconclusive = small, poorly fitted or top-dose-only effect, or another doubt; inactive = no such curve, though single readings can be large; an effect the other way counts as inactive or inconclusive.

SMILES	Gal4-VP16 FLuc	BRCA1 expr act	p53 reactivator	RORgamma inh	Giardia killer	ELG1 DNA repair
CCc1cc(-c2[nH]ncc2-c2ccc(OC)cc2)c(O)cc1O	1.6%	-50.6%	-5.6%	-13.0%	0.3	?
CCc1ccc(/C=C(\C)C(=O)c2c(C)cc(C)[nH]c2=O)cc1	?	4.4%	-0.1%	4.7%	-3.2	?
O=C(O)c1ccc(N/N=C/c2ccc3nccnc3c2)cc1	0.316µM*	-76.8%	-10.0%	0.1µM*	-17.5	?
Cc1ccc(C(=O)N2c3ccccc3CC2C)o1 (stereo not drawn)	0.5%	3.98µM*	7.6%	-8.0%	-25.0	?
CNC(=S)N/N=C/c1cn(CCOc2ccc(OC)cc2)c2ccccc12	3.16µM*	-23.6%	3.3%	2.24µM*	5.4	?
O=C(O)C1CCN(C(=O)CSc2nc3ccccc3c(=O)n2Cc2ccccc2)CC1	3.0%	-26.6%	-1.1%	-1.1%	0.5	-14.9%
O=C(O)c1ccccc1SC1CC(=O)N(c2ccccc2)C1=O (stereo not drawn)	3.98µM*	-18.3%	3.8%	12.6µM*	3.1	1.4%
CSCc1nnc(NC(=O)c2ccc(S(=O)(=O)N(CC(C)C)CC(C)C)cc2)o1	0.631µM*	·	11.0%	0.282µM*	·	-20.5%
CCCCN(CC)c1nc(C)nc2c1c(C)c(C)n2-c1c(C)cc(C)cc1C	?	·	·	2.24µM*	·	·
CCOC(=O)c1cc(-c2ccccc2)sc1NC(=O)C(C)C	6.3%	-27.9%	25.6%	?	-1.6	-24.6%
O=C1NC(=O)C(CSc2ccccc2)(c2ccccc2)N1 (stereo not drawn)	·	7.4%	·	·	10.8	·
S=c1[nH]nc(CCc2ccccc2)n1Cc1ccccc1	5.01µM*	14.5%	10.8%	2.24µM*	8.2	-0.5%
C/C(Cn1nc([N+](=O)[O-])cc1C)=N\NC(=O)COc1ccccc1[N+](=O)[O-]	?	-11.0%	-8.8%	2.2%	-10.1	-3.7%
Cc1ccc2oc(-c3cccc(NC(=O)C4CCCO4)c3)nc2c1 (stereo not drawn)	?	76.4%	1.9%	?	9.6	?
C[C@@H]1CCCCO[C@H](CN(C)Cc2ccc(Cl)c(Cl)c2)[C@@H](C)CN([C@H](C)CO)C(=O)c2cc(N(C)C)ccc2O1	·	2.9%	·	·	·	·
CC(C)n1c(SCC(=O)Nc2nc3c(s2)CCCC3)nc2c1c(=O)n(C)c(=O)n2C	-5.2%	-48.6%	-25.3%	?	4.3	18.4µM*
O=C(O)c1ccc(N/N=C/c2ccc(OC(=O)c3cccc(Cl)c3)cc2)cc1	0.355µM*	?	-9.5%	?	4.6	?
CN(c1ccccc1)S(=O)(=O)c1cccc(NC(=O)c2cc3ccccc3oc2=O)c1	-5.9%	11.2µM*	14.8%	-3.4%	-0.2	?
O=C(Oc1cccc(Nc2ncnc3ccccc23)c1)c1cccnc1	-7.1%	-10.5%	5.1%	-0.3%	-1.0	9.3%
Cc1ccc(NCc2nnc(SCC(=O)O)n2Cc2ccccc2)cc1Cl	-11.3%	1.5%	9.0%	-1.9%	-2.6	13.8%
COc1ccccc1NS(=O)(=O)c1ccc2nc(CCl)[nH]c2c1	?	-16.2%	-3.7%	11.2%	18.4	?
COc1ccc(C(=O)Nc2nc3cc4c(cc3s2)OCCO4)c(OC)c1	0.398µM*	-5.3%	3.5%	0.0282µM*	2.4	?
CCOC(=O)C1CCCN(S(=O)(=O)c2cc(Br)cc3c2N(C(=O)C2CC2)CC3)C1 (stereo not drawn)	-10.6%	-1.7%	-5.7%	30.8%	2.3	-16.6%
CCCCCCc1nc2c(=O)[nH]c3ccccc3c2o1	1.5%	-3.0%	-1.4%	-36.2%	-6.3	17.5%
O=C(Nc1cccc(O)c1)c1cc(-c2ccccc2Cl)on1	1.26µM*	6.8%	?	0.224µM*	?	?
SMILES	Gal4-VP16 FLuc	BRCA1 expr act	p53 reactivator	RORgamma inh	Giardia killer	ELG1 DNA repair
Cc1nc([N+](=O)[O-])c(Br)n1CC(=O)c1ccccc1	?	-11.7%	-18.5%	3.98µM*	-9.4	-6.1%
Cc1ccccc1NC(=S)NC(C)C(c1cccs1)N1CCOCC1 (stereo not drawn)	22.4µM*	-10.8%	-1.2%	2.82µM*	-2.0	0.4%
Cc1ccccc1C(=O)OCC(=O)N(C)c1ccccc1	-18.9%	40.0%	11.7%	-12.6%	-13.1	?
COC(=O)c1ccccc1NC(=S)NC(=O)CC(C)C	?	3.7%	0.2%	12.6µM*	-12.3	8.5%
CC1CCc2sc(NC(=S)NC(=O)c3ccccc3)c(C#N)c2C1 (stereo not drawn)	?	44.2%	?	14.1µM*	-4.2	?
NC(=O)COc1ccc(/C=C2\C(=O)ON=C2c2ccccc2)cc1	·	0.2%	-1.3%	·	-9.0	?
COc1ccc(CSCCc2n[nH]c(=S)n2-c2ccccc2)cc1C	-8.4%	-18.8%	-1.5%	?	-26.5	?
COCC(=O)N/N=C\c1ccccc1OC/C=C/c1ccccc1	-16.6%	91.5%	3.5%	-4.2%	-7.7	-5.3%
CSc1ccccc1OCc1cc(C(=O)N2CCc3c(Cl)cccc3C2)no1	?	-5.4%	11.5%	12.6µM*	-16.8	-14.5%
C/C(Cn1nnc([N+](=O)[O-])n1)=N\NC(=O)c1cccc(Cl)c1	?	-83.7%	?	10µM*	1.7	19.8%
COc1cc([N+](=O)[O-])cc(/C=N/NC(=O)Cn2nc(C)cc2C)c1O	?	-8.5%	2.6%	?	7.3	-27.9%
O=C(NC(=S)Nc1ccc2[nH]c(=O)[nH]c2c1)c1cncc(Br)c1	-17.0%[10 µM]	0.5%	-1.2%	-5.1%	-14.5	12.7%
O=C(c1cc(-c2ccccc2Cl)on1)N1CCCC1	?	-73.8%	20.1%	12.6µM*	-10.9	?
COc1ccc2nc(N/C(N)=N/C(=S)Nc3ccc(C)c(C)c3)nc(C)c2c1	?	·	3.3%	0.794µM*	·	-25.9%
Cc1c2ccccc2cc[n+]1C	·	0.9%	·	·	·	·
Cc1cc(C(=O)N2CCN(c3ccc([N+](=O)[O-])cc3)CC2)no1	-4.0%	-19.9%	-6.7%	25.8%	-1.8	-21.5%
O/N=C(\c1ccc(Cl)cc1Cl)c1ncc(C(F)(F)F)cc1Cl	25.1µM*	-45.6%	2.2%	11.2µM*	-13.7	0.9%
O=c1c2sc(-c3ccccc3)cc2nc2n1CCC2	?	-51.4%	34.7%	2.51µM*	-23.6	?
CC(/C=N/n1c(C2CCCCC2)n[nH]c1=S)=C\c1ccccc1	10µM*	-24.8%	-5.1%	3.55µM*	2.6	0.3%
COc1ccc(OC)c(C2C(C(=O)c3ccccc3)=C(C)Nc3nc4ccccc4n32)c1 (stereo not drawn)	-10.9%	1.5%	4.2%	7.08µM*	17.1	25.8%

Screening results from PubChem.
